Assay [1] is described as follows: Nuclear factor erythroid 2-related factor 2/antioxidant responsive element (Nrf2/ARE) small molecule agonists: qHTS cell viability counter screen in human keratinocytes (AID 1919968; active means well fitted curve in the direction sought with a large enough effect in the repeat runs; an effect the other way counts as inactive or inconclusive; further: nearly all actives have a fitted effect of over 55% in size). A digest of the protocol: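 In human HaCaT keratinocytes stably expressing an ARE-driven luciferase, compound exposure lasted 23 h at 37 C under 5% CO2. Viable cells are quantified with a protease-based fluorogenic reagent (CellTiter-Fluor) read 1 h after addition.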
(In general: qHTS replaces the single test concentration by a dilution series.)

Assay [2] in a line: Nuclear factor erythroid 2-related factor 2/antioxidant responsive element (Nrf2/ARE) small molecule agonists: luciferase reporter gene qHTS assay in human keratinocytes (AID 1919969). Further: nearly all actives have a fitted effect of over 35% in size. Further: potency means the concentration at half of the fitted maximal effect. For orientation: A reporter such as luciferase makes a cellular process visible.
Assay [3] concerns the target Gonadotropin-releasing hormone receptor (Homo sapiens) (UniProt P30968). The assay can be described thus: Human gonadotropin-releasing hormone receptor (GnRHR) small molecule agonists, calcium flux assay in GnRHR-HEK293 cells (AID 1920063). Further: nearly all actives have a fitted effect of over 35% in size. Put shortly:
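Intracellular calcium rise is the read-out: engineered human GnRHR HEK293 cells, dye-loaded, are exposed to DMSO-dissolved compounds and fluorescence at Ex/Em 480/540 is tracked for 3 min.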
(In general: Calcium assays in cells follow changes in intracellular calcium, usually with a dye or a luminescent sensor.)

Assay [4] deals with KiSS-1 receptor (Homo sapiens) (UniProt Q969F8). The assay can be described thus: Human kisspeptin (KISS1R) small molecule agonists, calcium flux assay in KISS1R-HEK293 cells (AID 1920064; active means well fitted curve in the direction sought with a large enough effect in the repeat runs; an effect the other way counts as inactive or inconclusive). Put shortly: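 Concentration-response testing used 15 concentrations in triplicate on human KISS1R-expressing HEK293 cells. Calcium-dependent fluorescence (Ex/Em 480/540) was followed kinetically for 3 min after compound transfer.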

Assay [5] in a line: G protein-coupled receptor (GPCR) small molecule agonists, calcium flux assay: HEK293 wild type cell line counter screen (AID 1920065). Put shortly:
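Fluorescence intensity signals activation. After overnight (18 h) culture and a 1 h calcium dye load at 37 C, compounds are added by pin tool and the plate read at 480/540 nm for 3 min in 1 s steps.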

A short description of assay [6]: p53 small molecule agonists, cell-based qHTS assay with human liver microsomes (AID 1963577). Put shortly:
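p53RE-bla cells, 4,000/well, compound added after 5 h, with human liver microsomes 0.5 mg/mL and NADPH 0.5 mg/mL final; 16 h at 37 C, then LiveBLAzer 2 h RT, fluorescence.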

Assay [7] in a line: p53 small molecule agonists, cell-based qHTS assay with rat liver microsomes (AID 1963578). A digest of the protocol:
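p53RE-bla cells, 4,000/well, pre-incubated 5 h, then given compounds plus rat liver microsomes (0.5 mg/mL final) and NADPH (0.5 mg/mL final). Incubation 16 h at 37 C; beta-lactamase reporter read by LiveBLAzer fluorescence after 2 h at room temperature.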

Assay [8] in a line: p53 small molecule agonists, cell-based qHTS assay with human liver microsomes: qHTS cell viability counter screen (AID 1963579). Further: nearly all actives have a fitted effect of over 45% in size. A digest of the protocol:
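p53RE-bla cells, 4,000/well, dosed 5 hours after plating, with human liver microsomes (0.5 mg/mL final) plus NADPH (0.5 mg/mL final), 16 hours at 37 C. Viability read as CellTiter-Glo luminescence after 30 min at room temperature.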

A short description of assay [9]: p53 small molecule agonists, cell-based qHTS assay with rat liver microsomes: qHTS cell viability counter screen (AID 1963580). Further: nearly all actives have a fitted effect of over 45% in size. Put shortly: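 Rat liver microsome (0.5 mg/mL final) and NADPH (0.5 mg/mL final) co-incubation with compounds for 16 h at 37 C on HCT-116 p53RE-bla cells; cytotoxicity taken from intracellular ATP luminescence.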
A short description of assay [10]: p53 small molecule agonists, cell-based qHTS assay (AID 1963582; active means well fitted activation curve with a large enough effect in the signal ratio in the repeat runs, not every such curve was filed as active; the % refers to the signal ratio). A digest of the protocol: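 After plating, p53RE-bla cells sat 5 h in the incubator; compounds or DMSO vehicle were pinned in; a 16 h incubation at 37 C followed; FRET substrate was added and, 2 h later at RT, fluorescence was measured.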
The target in assay [11] is 5-hydroxytryptamine receptor 2A (Homo sapiens) (UniProt P28223). As to the kind of experiment: 5-hydroxytryptamine receptor 2A (HTR2A) small molecule antagonists, cell-based qHTS assay (AID 1963586). Further: nearly all actives have a fitted effect of over 45% in size. Put shortly:
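CHO cells stably expressing human HTR2A were plated for 18 h at 37 C, then loaded with calcium dye for 1 h. Compounds were preincubated 5 min at room temperature before DOI (4 nM solution) was added. Kinetic fluorescence was read for 3 min.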

For assay [12] the target is unchanged. As to the kind of experiment: 5-hydroxytryptamine receptor 2A (HTR2A) small molecule agonists, cell-based qHTS assay (AID 1963587). Further: nearly all actives have a fitted effect of over 30% in size. A digest of the protocol:
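Kinetic calcium-flux fluorescence (2 min, 1 sec intervals) after compound addition in agonist mode. HTR2A-CHO cells were cultured 18 h, then dye-loaded 1 h at 37 C.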

The target in assay [13] is Muscarinic acetylcholine receptor M1 (Homo sapiens) (UniProt P11229). The assay can be described thus: Cholinergic receptor muscarinic 1 (CHRM1) small molecule antagonists, cell-based qHTS assay (AID 1963588). Further: nearly all actives have a fitted effect of over 40% in size. A digest of the protocol:
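Compounds were tested at 15 concentrations in three independent runs. Dye-loaded CHRM1-CHO cells were exposed 5 min at room temperature before stimulation by acetylcholine added at 50nM. Intracellular calcium was read kinetically on FDSS for 3 min.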

Assay [14] has the same target. The assay can be described thus: Cholinergic receptor muscarinic 1 (CHRM1) small molecule agonists, cell-based qHTS assay (AID 1963589). Further: nearly all actives have a fitted effect of over 35% in size. A digest of the protocol: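 Fluorescent calcium dye reports M1 activation in stably transfected CHO cells. Compounds, 15 concentrations, added after 1 h dye loading at 37 C; kinetic reading at 1 sec intervals.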
Assay [15] is described as follows: cAMP Responsive Elements (CRE) small molecule agonists, cell-based qHTS assay (AID 1963590). Put shortly: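 Compound exposure lasted 3 h at 37 C/5% CO2 in CRE-bla HEK 293T cells grown in assay medium with 10% dialyzed FBS and 25 mM HEPES. Reporter signal came from LiveBLAzer B/G FRET substrate, 2 h, room temperature.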
Assay [16] is described as follows: cAMP Responsive Elements (CRE) small molecule antagonists, cell-based qHTS assay (AID 1963591; active means well fitted inhibition curve with a large enough effect in the signal ratio in the repeat runs, not every such curve was filed as active; the % refers to the signal ratio). A digest of the protocol: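 Stimulation used NKH477 at a final 0.25 uM for 3 h in compound-treated CRE-bla HEK293T cells, seeded 18 h beforehand. Reporter activity was measured with LiveBLAzer B/G FRET substrate after 2 h at room temperature.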
For assay [17], the target named is Beta-2 adrenergic receptor (Homo sapiens) (UniProt P07550). The assay can be described thus: Adrenergic beta2 receptor (ADRB2) small molecule antagonists, cell-based qHTS assay (AID 1963592). Further: series mostly up to about 92 µM; nearly all actives have a fitted effect of over 50% in size. A digest of the protocol: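 Assay format: CHO-ADRB2 cells, 18-20hr seeding at 37C/5% CO2, then compound plus 1nM isoproterenol agonist mix for 0.5hr RT. Homogeneous time-resolved fluorescence cAMP detection after 1hr, expressed as 665/615 nm ratio.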

In assay [18] the target is D(2) dopamine receptor (Homo sapiens) (UniProt P14416). As to the kind of experiment: Dopamine D2 receptor (DRD2) small molecule agonists, cell-based qHTS assay (AID 1963594). Further: nearly all actives have a fitted effect of over 35% in size. Put shortly: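 cAMP accumulation in DRD2-HEK293 cells measured by HTRF after 1 h detection; compounds added 10 min before NKH477 (200nM […]) forskolin-analogue stimulation, 30 min at room temperature, with Ro20-1724 present at 0.1 mM final.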

The target is the same in assay [19]. The assay can be described thus: Dopamine D2 receptor (DRD2) small molecule antagonists, cell-based qHTS assay (AID 1963595; active means well fitted inhibition curve with a large enough effect in the signal ratio in the repeat runs, with a control signal flat; the % refers to the signal ratio). A digest of the protocol: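 Human DRD2 antagonist qHTS measuring cAMP by HTRF. The cells are exposed to compound for 10 min, then to NKH477 (200 nM) and quinpirole (12 nM) for 30 min at RT, with Ro20-1724 (0.1 mM) present throughout.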

Each structure is given as a SMILES string. Values without a mark were called inactive. Records with an inconclusive call do not appear. The source made the active and inactive calls. Unless noted, the call rests on the fitted dose curve.

5-hydroxytryptamine receptor 2A (Homo sapiens), sequence (P28223 whole entry, looked up): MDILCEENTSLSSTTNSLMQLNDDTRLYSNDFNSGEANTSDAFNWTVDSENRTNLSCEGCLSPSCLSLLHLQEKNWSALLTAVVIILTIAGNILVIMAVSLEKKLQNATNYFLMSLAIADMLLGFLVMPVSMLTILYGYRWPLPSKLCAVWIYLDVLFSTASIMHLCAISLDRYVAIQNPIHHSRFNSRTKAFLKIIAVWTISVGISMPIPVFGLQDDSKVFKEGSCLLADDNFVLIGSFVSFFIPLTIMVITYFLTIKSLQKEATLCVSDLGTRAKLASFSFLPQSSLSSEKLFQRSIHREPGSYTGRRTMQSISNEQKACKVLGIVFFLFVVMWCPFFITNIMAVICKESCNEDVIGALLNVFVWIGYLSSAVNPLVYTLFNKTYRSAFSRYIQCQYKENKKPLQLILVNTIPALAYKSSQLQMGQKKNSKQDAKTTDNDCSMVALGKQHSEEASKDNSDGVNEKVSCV
D(2) dopamine receptor (Homo sapiens), sequence (P14416 whole entry, looked up): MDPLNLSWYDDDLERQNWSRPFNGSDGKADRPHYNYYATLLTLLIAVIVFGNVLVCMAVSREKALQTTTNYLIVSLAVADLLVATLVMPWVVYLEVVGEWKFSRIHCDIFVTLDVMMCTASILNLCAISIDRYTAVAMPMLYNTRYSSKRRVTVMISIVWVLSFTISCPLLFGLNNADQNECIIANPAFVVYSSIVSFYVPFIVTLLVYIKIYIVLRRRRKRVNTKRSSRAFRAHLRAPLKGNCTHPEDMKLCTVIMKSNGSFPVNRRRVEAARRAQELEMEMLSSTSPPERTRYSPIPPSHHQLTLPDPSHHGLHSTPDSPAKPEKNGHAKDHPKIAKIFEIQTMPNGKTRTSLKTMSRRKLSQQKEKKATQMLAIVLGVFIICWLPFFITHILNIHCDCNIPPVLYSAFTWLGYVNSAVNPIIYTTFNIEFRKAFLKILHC
KiSS-1 receptor (Homo sapiens), sequence (Q969F8 whole entry, looked up): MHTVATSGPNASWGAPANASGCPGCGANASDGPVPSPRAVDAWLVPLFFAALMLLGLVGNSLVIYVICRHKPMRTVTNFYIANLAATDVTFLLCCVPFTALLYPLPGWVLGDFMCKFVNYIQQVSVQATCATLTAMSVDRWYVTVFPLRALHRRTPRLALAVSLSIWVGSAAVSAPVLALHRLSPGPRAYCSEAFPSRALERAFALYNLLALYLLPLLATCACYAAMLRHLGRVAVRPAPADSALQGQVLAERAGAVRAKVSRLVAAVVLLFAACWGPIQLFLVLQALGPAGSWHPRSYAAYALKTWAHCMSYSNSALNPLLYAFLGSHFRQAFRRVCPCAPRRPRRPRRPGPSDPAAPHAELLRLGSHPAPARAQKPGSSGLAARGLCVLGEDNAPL
Beta-2 adrenergic receptor (Homo sapiens), sequence (P07550 whole entry, looked up): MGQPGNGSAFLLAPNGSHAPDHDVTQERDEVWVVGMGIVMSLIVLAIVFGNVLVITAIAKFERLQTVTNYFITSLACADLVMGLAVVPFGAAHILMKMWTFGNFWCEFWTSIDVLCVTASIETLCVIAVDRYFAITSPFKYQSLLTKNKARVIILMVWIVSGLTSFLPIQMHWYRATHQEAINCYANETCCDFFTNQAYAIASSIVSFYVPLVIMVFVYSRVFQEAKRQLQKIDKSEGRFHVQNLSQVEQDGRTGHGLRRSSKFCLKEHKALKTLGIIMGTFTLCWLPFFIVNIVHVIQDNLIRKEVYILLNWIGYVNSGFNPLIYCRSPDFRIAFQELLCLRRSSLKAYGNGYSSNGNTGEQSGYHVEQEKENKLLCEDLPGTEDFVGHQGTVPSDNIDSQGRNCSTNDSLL
Muscarinic acetylcholine receptor M1 (Homo sapiens), sequence (P11229 whole entry, looked up): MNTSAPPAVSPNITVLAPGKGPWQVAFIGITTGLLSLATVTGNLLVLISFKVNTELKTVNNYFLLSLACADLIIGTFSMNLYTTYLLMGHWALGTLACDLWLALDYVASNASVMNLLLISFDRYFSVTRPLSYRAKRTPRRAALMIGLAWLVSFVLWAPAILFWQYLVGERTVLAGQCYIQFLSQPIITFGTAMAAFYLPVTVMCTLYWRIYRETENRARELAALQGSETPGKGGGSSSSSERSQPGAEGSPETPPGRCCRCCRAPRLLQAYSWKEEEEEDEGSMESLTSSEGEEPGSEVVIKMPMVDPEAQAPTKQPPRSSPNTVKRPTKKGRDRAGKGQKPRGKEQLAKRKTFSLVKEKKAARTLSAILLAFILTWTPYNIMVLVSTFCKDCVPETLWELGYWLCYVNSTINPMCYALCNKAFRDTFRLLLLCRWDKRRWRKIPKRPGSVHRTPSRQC
Gonadotropin-releasing hormone receptor (Homo sapiens), sequence (P30968 whole entry, looked up): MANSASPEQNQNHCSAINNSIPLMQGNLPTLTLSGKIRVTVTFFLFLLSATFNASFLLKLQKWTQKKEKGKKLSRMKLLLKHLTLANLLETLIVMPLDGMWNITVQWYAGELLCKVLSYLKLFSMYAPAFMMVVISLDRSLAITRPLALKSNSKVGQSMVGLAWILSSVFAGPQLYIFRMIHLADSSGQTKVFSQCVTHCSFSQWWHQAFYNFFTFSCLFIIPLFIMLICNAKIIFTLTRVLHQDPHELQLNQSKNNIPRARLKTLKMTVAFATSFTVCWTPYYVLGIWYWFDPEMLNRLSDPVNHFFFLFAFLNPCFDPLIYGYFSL

As to `Cc1ccc(C)c(N)c1`, the Potency entry in assay [1], in assay [2], in assay [3], in assay [6], in assay [7] and in assay [8] was “inactive” each time. Besides, the Potency entry in [9], in assay [10], in assay [11], in assay [12], in assay [13] and in [14] was “inactive” throughout. Besides, the Potency result in [15], in assay [16], in assay [17], in assay [18] and in assay [19] was “inactive” each time. Also, the outcome in [4] and in assay [5] was inactive.

On to `CCCCCC(=O)OCCc1ccccc1`, for which the Potency result in [1], in [2], in assay [3], in assay [6], in assay [7] and in [8] was “inactive” throughout. Also, the Potency result in [9], in assay [10], in assay [11], in assay [12], in assay [13] and in assay [14] was “inactive” throughout. Moreover, the Potency result in assay [15], in assay [16], in assay [17] and in [19] was “inactive” throughout. For the same molecule, the outcome in [4] and in [5] was inactive.

Turning to `C=C(C)C(=O)OCCN(CC)CC`, the Potency entry in assay [1], in assay [2], in assay [3], in assay [6], in assay [7] and in assay [8] was “inactive” in each case. For the same molecule, the Potency entry in assay [9], in assay [10], in assay [12], in assay [13], in assay [14] and in [15] was “inactive” in each case. Also, the Potency entry in assay [16], in assay [17], in [18] and in [19] was “inactive” each time. Further, the outcome in [4] and in assay [5] was inactive.

Regarding `CCN(CC)C(C)CN1c2ccccc2Sc2ccccc21` (stereo not given), the Potency entry in [1], in assay [2], in assay [3], in [6], in assay [7] and in assay [8] was “inactive” each time. For the same molecule, the Potency entry in [9], in [10], in assay [12], in [14], in assay [15] and in assay [16] was “inactive” throughout. The Potency result in assay [17], in assay [18] and in assay [19] was “inactive” throughout. In addition, the result in assay [4] and in assay [5] was inactive.

Regarding `N[C@@H](Cc1cc(I)c(O)c(I)c1)C(=O)O`, the Potency entry in assay [1], in assay [2], in [3], in assay [6], in assay [7] and in assay [8] was “inactive” throughout. The Potency result in assay [9], in [10], in assay [11], in [13], in assay [14] and in assay [15] was “inactive” each time. Further, the Potency entry in [16], in [17] and in assay [19] was “inactive” each time. Moreover, the result in [4] and in assay [5] was inactive.

With `Cc1occc(=O)c1OC(=O)C(C)C`, the Potency entry in assay [1], in assay [2], in assay [3], in assay [6], in [7] and in [8] was “inactive” in each case. For the same molecule, the Potency entry in assay [9], in assay [11], in assay [12], in assay [13], in [14] and in [15] was “inactive” each time. In addition, the Potency result in assay [16], in [17], in [18] and in assay [19] was “inactive” each time. Besides, the outcome in [4] and in assay [5] was inactive.

With `COc1ccc(Nc2ccc(OC)cc2)cc1`, the Potency entry in assay [1], in assay [3], in assay [6], in assay [7], in assay [8] and in assay [9] was “inactive” throughout. Further, the Potency result in assay [11], in [12], in assay [13], in assay [14], in [15] and in [16] was “inactive” each time. The Potency entry in assay [17], in assay [18] and in assay [19] was “inactive” throughout. In addition, the Potency in [2] was 27.8 µM (active). Moreover, the outcome in assay [4] and in [5] was inactive.

Values taken from PubChem BioAssay (Tox21).
